# Measured values reported in PubChem BioAssay (NCI).
# The panel holds about 83,000 compounds, 20% with a hit somewhere; the sample as a whole holds those more often.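 Treatment: one concentration, 48 hours, 96-well format. Scoring: percent growth, with anything below 10 considered active.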 Unmarked numbers belong to inactive results. Calls of active or inactive are those of the source.
# Key:
# Assay in all cases: NCI-60 one-dose screen, 48 h (100 = growth as untreated, 0 = no growth, -100 = all killed)
# Settings in all cases: 10 µM unless noted
# SK-MEL-2 melanoma = test system: SK-MEL-2 melanoma
# EKVX NSCLC = test system: EKVX NSCLC
# SN12C renal = test system: SN12C renal
# UO-31 renal = test system: UO-31 renal
# TK-10 renal = test system: TK-10 renal
# ACHN renal = test system: ACHN renal
# A498 renal = test system: A498 renal
# CCRF-CEM leukemia = test system: CCRF-CEM leukemia
# MOLT-4 leukemia = test system: MOLT-4 leukemia
# SR leukemia = test system: SR leukemia
Compound,growth (SK-MEL-2 melanoma),growth (EKVX NSCLC),growth (SN12C renal),growth (UO-31 renal),growth (TK-10 renal),growth (ACHN renal),growth (A498 renal),growth (CCRF-CEM leukemia),growth (MOLT-4 leukemia),growth (SR leukemia)
CC(=O)Nc1nc2c(c(N)c1C#N)C(c1cccc(Cl)c1)C1=C(CCCC1=O)N2c1sc2c(c1C#N)CCCC2 (stereo not drawn),55.5%,35.9%,52.3%,37.1%,44.5%,53.3%,62.4%,50.4%,12.6%,26%
NS(=O)(=O)c1ccc(C2C3=C(CCCC3=O)OC3=C2C(=O)c2ccccc2C3=O)cc1 (stereo not drawn),-74% (active),-55.4% (active),-52.7% (active),-21.6% (active),-92.6% (active),-78.9% (active),-68.9% (active),-10.5% (active),,-19.9% (active)
C/C(=C\c1cnc(C)s1)[C@@H]1C[C@@H]2O[C@@H]2CCC[C@H](C)[C@H](O)[C@@H](C)C(=O)C(C)(C)[C@@H](O)CC(=O)O1,27.5%,44.4%,54%,36.4%,44.8%,52.8%,4.95% (active),30.7%,31.7%,30%
CC(C)C[C@H](C(=O)O)N(C)C(=O)[C@@H]1CCCN1C(=O)[C@H](C)OC(=O)[C@H](CCC(N)=O)NC(=O)[C@@H]1CCC(=O)N1,110%,94.1%,97.1%,88.3%,105%,106%,107%,102%,,94.4%
C=C1C(=O)O[C@H]2[C@H]1CC/C(COC(=O)CCCCC(=O)OC/C1=C/CC[C@@]3(C)O[C@H]3[C@H]3OC(=O)C(=C)[C@@H]3CC1)=C\CC[C@@]1(C)O[C@@H]21,71.9%,59.1%,27.8%,45.8%,25.2%,12.6%,124%,0.447% (active),,2.3% (active)
O=C(O)c1cn(C2CC2)c2cc(N3CCN(C(=O)CSc4nnc(-c5ccc(Cl)cc5)n4-c4ccccc4)CC3)c(F)cc2c1=O,104%,111%,102%,84.7%,99.4%,,67.8%,84.3%,103%,89.9%
O=C(CCc1nnco1)c1nc2ccc([N+](=O)[O-])cc2[nH]1,94.7%,94%,107%,74.9%,146%,,126%,109%,97.9%,91.5%
COc1ccc2[nH]c3nc4cnccc4cc3c2c1,110%,72.2%,101%,71.2%,111%,,114%,98.1%,102%,103%
Cn1cc(-c2ccc3c(c2)ncn3-c2ccc(CC(=O)Nc3cc(C(C)(C)C)on3)cc2)cn1,23.4%,20.5%,13.1%,3.88% (active),-8.53% (active),,-47.1% (active),57.7%,27.4%,18.8%
C#C[C@@]1(O)[C@@H](CO)O[C@@H](n2cc(-c3ccco3)c3c(N)ncnc32)[C@@H]1O,84.3%,67.3%,71.8%,36.5%,69.1%,,54.6%,86.9%,,
CNc1cccc2c1C(=O)c1cccc(N)c1C2=O,63.7%,37.9%,91%,62.1%,25.8%,,65%,20.5%,29.4%,
O=c1c2ccccc2oc2ccc(OCCCCCCN3CCCCCC3)cc12,76.9%,62.8%,55%,41.8%,66.3%,,70.2%,43.3%,6.07% (active),1.08% (active)
O=C(Nc1nccs1)c1noc2ccccc12,109%,88.6%,97.1%,86.1%,133%,96.9%,101%,85.7%,,87%
Cn1nc(C(F)(F)F)c(-c2cc(C(F)(F)F)cc(C(F)(F)F)c2)c1-c1ccc(OCc2ccc(Cl)cc2)cc1O,-34% (active),7.7% (active),7.93% (active),-1.27% (active),9.29% (active),,-26.9% (active),6.82% (active),-11.7% (active),-4.24% (active)
CN(C)CCCn1c2c(c3cc(-c4cccc(S(N)(=O)=O)c4)ccc3c1=O)C(=O)c1ccccc1-2,124%,88.6%,78.3%,72.9%,99.5%,,96.4%,18.8%,8.99% (active),-5.99% (active)
COc1ccc2nc(-c3ccc(OC)c(OC)c3)cc(-c3nnc(SCC(=O)Nc4ccc(C(C)=O)cc4)o3)c2c1,100%,108%,98.8%,91.7%,109%,,93.6%,94.8%,,88.8%
OCCNc1nc(NCCO)nc(Nc2ccc(C3=NN(c4cc(Cl)cc(Cl)c4)C(c4ccccc4)C3)cc2)n1 (stereo not drawn),40.4%,59.4%,55%,56.9%,74.1%,,85.1%,24.3%,20.5%,5.4% (active)
COc1cc2cc(c1Cl)N(C)C(=O)C[C@H](OC(=O)[C@H](C)N(C)C(=O)CCS)C[C@]1(C)O[C@H]1[C@H](C)[C@@H]1C[C@@](O)(NC(=O)O1)[C@H](OC)/C=C/C=C(\C)C2,20%,38.8%,28.2%,47.4%,62.4%,,-21.9% (active),16.2%,,12.2%
COC1=CC2C=C(C3N(c4ccccc4)NC(=O)[C@@H]4CCCN34)C(=O)NC2C=C1 (stereo partly drawn),97.9%,96.7%,107%,86.9%,100%,,95.9%,113%,,105%
Oc1ccc(CNNc2ccnc3c(O)cccc23)c2cccnc12,31.4%,8.17% (active),45.4%,23.7%,30.7%,,74.7%,18.7%,13.4%,20.4%
CN1CCN(S(=O)(=O)O[C@@H]2C(=O)N(c3cc4c5ccccc5ccc4c4ccccc34)[C@H]2c2ccc(F)cn2)CC1,92.8%,85%,92.2%,66.6%,94.6%,,80.4%,74.8%,66.6%,52.5%
COc1ccc(-c2nc(C#N)c(NCC(c3ccco3)N3CCCC3)o2)cc1 (stereo not drawn),53.3%,54.2%,49.5%,51.5%,82.1%,,42.6%,18.4%,29.7%,21.1%
CCCCCCC/C=C/[C@H]1O[C@]23C(=O)C[C@@]4(C[C@@H](OC5OC(CO)C(O)C(O)C5O)C[C@@H]4[C@H]2C=C1C)OC3=O (stereo partly drawn),-9.46% (active),86.9%,26.7%,3.36% (active),35.8%,4.9% (active),70.1%,19%,,6.22% (active)
O=C(NCc1ccccc1)c1ccc2c(c1)NC(=O)[C@@H]1CCCN21,99%,101%,105%,90.9%,93.8%,,70.3%,116%,113%,106%
C=C(C)[C@@H]1CC[C@]2(C(N)=O)CC[C@]3(C)[C@H](CC[C@@H]4[C@@]5(C)CCCNC(C)(C)[C@@H]5CC[C@]43C)[C@@H]12,105%,87.5%,77.7%,84.4%,107%,,99%,52.5%,48.9%,3% (active)
COc1ccc2c(c1)/C(=C1\S/C(=N/c3nnc(C)s3)NC1=O)C(=O)N2Cc1ccc(Cl)cc1,43.4%,38.8%,51.6%,57.7%,58.4%,,-4.96% (active),31.7%,24.6%,55.7%
O=c1[nH]c2ccccc2cc1-c1nc2ccncc2[nH]1,73.9%,81.9%,94.3%,78.4%,73.8%,,88.7%,59.5%,45.8%,46.8%
Cc1nc2sc(C(=O)Nc3ccccc3Cl)c(N)c2cc1C(C)O (stereo not drawn),75%,89%,89.4%,96.3%,81.7%,,70.7%,79.5%,64%,33.2%
